Here are results for 39 compounds from PubChem BioAssay (NCATS).

Inconclusive results are not listed. A number with no mark means an inactive call. The source made the active and inactive calls. The call rests on the fitted dose curve.
On the % scale 0 is the no-effect control and ±100 the full control effect.

The target of the assay is Bile acid receptor (Homo sapiens) (UniProt Q96RI1). Nature of the assay: qHTS assay for small molecule antagonists of farnesoid X receptor signaling (AID 588526). The following applies: HEK293T FXR-UAS-bla, beta-lactamase ratio, antagonist mode; series mostly up to 76.7 µM; activity change, negative = inhibition: at the top concentration. The text has this: NIH Chemical Genomics Center [NCGC] U.S. Environmental Protection Agency [EPA] National Institutes of Environmental Health Sciences [NIEHS] National Toxicology Program [NTP] NCGC Assay Overview The farnesoid-X-receptor (FXR), a nuclear hormone receptor is highly expressed in liver, intestine, kidney and adrenal cortex. Natural ligands of FXR are the bile acids (Cholic acid, Chenodeoxy cholic acid etc). It is an important regulator of diverse metabolic pathways, including the bile acid homeostasis, lipid and glucose metabolisms. FXR regulates the expression of target genes by binding either as a monomer or as a heterodimer with RXR (retinoid X receptor). As FXR regulates a large number of target genes involved in bile acid, lipoprotein and glucose metabolisms, it is a potential pharmacological target for bile acid and lipid disorders. Thus screening environmental chemicals on FXR signaling can be used for the studies focused on metabolic syndrome, hepatic and intestinal toxicity etc.
Chain of Bile acid receptor (Homo sapiens) (Q96RI1 whole entry, looked up): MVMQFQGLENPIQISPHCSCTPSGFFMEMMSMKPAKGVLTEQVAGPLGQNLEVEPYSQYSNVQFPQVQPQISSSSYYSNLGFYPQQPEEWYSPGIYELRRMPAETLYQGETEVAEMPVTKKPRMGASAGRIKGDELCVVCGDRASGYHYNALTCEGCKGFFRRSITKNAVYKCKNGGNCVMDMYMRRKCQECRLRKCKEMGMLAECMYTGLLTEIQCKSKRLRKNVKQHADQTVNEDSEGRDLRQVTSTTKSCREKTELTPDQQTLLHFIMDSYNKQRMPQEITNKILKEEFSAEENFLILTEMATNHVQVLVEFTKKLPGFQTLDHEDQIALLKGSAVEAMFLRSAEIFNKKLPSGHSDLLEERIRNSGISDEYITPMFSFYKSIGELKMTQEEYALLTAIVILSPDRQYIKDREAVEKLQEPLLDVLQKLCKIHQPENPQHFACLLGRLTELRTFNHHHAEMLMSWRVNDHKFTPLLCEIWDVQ
NCGC Assay Protocol Summary Using a beta-lactamase reporter-gene under control of Farnesoid X receptor (FXR) response element, a cell-based assay [GeneBLAzer FXR-UAS-bla assay developed by Invitrogen] was used to measure FXR ligands signaling. GeneBLAzer FXR-UAS-bla HEK293T cells were used with assay medium containing 10% dialyzed FBS. The assay was performed in clear bottom black Greiner 1536-well plates. Guggulsterone were used in the screen as the positive control. Library compounds were measured for their ability to inhibit the reporter gene activity. Compounds were screened in a titration series in 1536-well format. The fluorescence intensity (405 nm excitation, 460/530 nm emission) was measured using an EnVision plate reader. Data was normalized relative to Chenodeoxycholic acid (50 uM, 100%), and DMSO only wells (basal, 0%). Concentration-response titration points for each compound were fitted to the Hill equation yielding concentrations of half-maximal inhibition (IC50) and maximal response (efficacy) values. qHTS protocol for FXR beta-lactamase assay in antagonist mode [Step] [Parameter] [Value] [Description] 1. Reagent; 5 uL; 5000 cells/well 2. Incubation; 37 C for 5-7 hrs 3. Compounds; 23 nL; 0.59 nM to 92 uM 4. Controls (Guggulsterone, FXR antagonist); 23 nL, - One column of dose response, start 200 uM, 1:2 dilutions in duplicates 5. Agonist (Stimulator); 1uL; Chenodeoxycholic acid at 100 uM and 50 uM final concentrations 6. Incubation; 37 C for 16 hrs 7. Detection reagent; 1 uL of CCF4-dye 8. Incubation; RT for 2 hrs 9. Detection; Fluorescence; Envision plate reader
A general note: qHTS replaces the single test concentration by a dilution series.
With `N=C1C=CC(=C(c2ccc(N)cc2)c2ccc(N)cc2)C=C1`, the “activity change, negative = inhibition” value is 13.5%.
In the case of `CCCCOC(=O)COc1ccc(Cl)cc1Cl`, the Potency entry is “inactive”.
Same read-out and setting: with `Cc1ccc2ccc3cccc4ccc1c2c34` the figure was 44.7 µM (active).
The same measure, in the same setting: to `Nc1cnn([C@@H]2O[C@H](CO)[C@@H](O)[C@H]2O)c(=O)n1` belongs 25.1 µM (active).
Take `Cc1c(N)cccc1Cl`: the “activity change, negative = inhibition” value was -1.87%.
On the same count and under the same terms, with `CC(=O)OC(C(=O)c1ccccc1)c1ccccc1` (centres undefined) the figure was 8.1%; with `Oc1c(Cl)cc(Cl)c(Cl)c1Cl`, -3.76%.
Consider `Cc1ccc(O)c(N)c1`, for which the “activity change, negative = inhibition” value was -6.78%.
On the same count and under the same terms, with `c1ccc(SCCSc2ccccc2)cc1` the figure was -5.96%; with `CC(C)OCC1CO1` (centres undefined), 2.93%; with `C/C(Cl)=C/CCl`, -3.42%.
Same read-out and setting: with `CCCCC(CC)COCCCN` (centres undefined) the figure was -7.63%; with `CCCCCCCCOc1ccc(C(=O)O)cc1`, -9.06%.
Take `O=C1OC(=O)c2ccccc21`: the “activity change, negative = inhibition” value is -0.554%.
Still for that read-out and setting: to `CCCCCCCCC1CO1` (centres undefined) belongs -5.96%; to `CN(C)c1ccc(Cc2ccc(N(C)C)cc2)cc1`, -16.3%; to `C=CC(=O)OCCCCCCOC(=O)C=C`, -12.9%.
`OCC(CO)(CBr)CBr`: the Potency result was “inactive”.
Still for that read-out and setting: with `CC(CCC(=O)O)(c1ccc(O)cc1)c1ccc(O)cc1` the entry was “inactive”.
Consider `Cc1c2ccccc2c(C)c2c1ccc1ccccc12`, for which the “activity change, negative = inhibition” value was -0.585%.
For `CCCCCCCC/C=C\CCCCCCCC(=O)N(CCO)CCO`, the “activity change, negative = inhibition” value is -23.3%.
Regarding `CC(=O)OC1CC(C)OC(C)O1` (centres undefined), the Potency entry is “inactive”.
As for `C[Si](C)(C)Cl`, the “activity change, negative = inhibition” value was 2.38%.
As for `c1ccc(COCc2ccccc2)cc1`, the “activity change, negative = inhibition” value is 0.585%.
For the compound `Cc1ccc(S(N)(=O)=O)cc1`, the Potency result is “inactive”.
As for `Cc1ccccc1OCC1CO1` (centres undefined), the “activity change, negative = inhibition” value is -14.5%.
The same measure, in the same setting: with `C=CC(=O)CC` the figure was -6.71%; with `c1ccc2c(c1)ccc1ccccc12`, -18.4%; with `Cc1cc2nc(N)sc2cc1C`, 13.5%.
For the compound `N[C@@H](Cc1ccccc1)C(=O)O`, the “activity change, negative = inhibition” value is -8.2%.
For the compound `COc1ccc(C(=O)Nc2ccccc2)cc1[N+](=O)[O-]`, the “activity change, negative = inhibition” value is -5.61%.
For `O=C(O)c1ccc([N+](=O)[O-])cc1`, the Potency entry is “inactive”.
`Cc1c(C(=O)O)c(O)cc2c1C(=O)c1c(O)c([C@H]3O[C@H](CO)[C@@H](O)[C@H](O)[C@H]3O)c(O)c(O)c1C2=O`: the “activity change, negative = inhibition” value is 3.57%.
With `CC(=O)CC(=O)Nc1ccccc1`, the Potency result is “inactive”.
Turning to `Cc1cc(=O)oc2cc(O)cc(O)c12`, the “activity change, negative = inhibition” value was -8.56%.
With `COc1ccc([N+](=O)[O-])cc1N`, the Potency result was “inactive”.
`CC(=O)OCc1ccc2c(c1)OCO2`: the “activity change, negative = inhibition” value is 1.48%.
Consider `NC(=O)Nc1nc2ccccc2[nH]1`, for which the “activity change, negative = inhibition” value is -11.3%.
Take `CC(/C=C/C=C(C)/C=C/C(=O)O)=C\C=C\C=C(C)\C=C\C=C(C)\C=C\C(=O)O`: the “activity change, negative = inhibition” value is 8.93%.
